Only some compounds are listed: those with a hit (about 2.6% of all), similar ones and a draw of the others.
eIF4E-4G inh: eIF4E–eIF4G protein interaction inhibitors, primary screen, biochemical, uHTS, TR-FRET, eIF4GI fragment; Eukaryotic translation initiation factor 4E (Mus musculus) + Eukaryotic translation …; TR-FRET eIF4E-eIF4GI(517-606) binding, 2 h; inhibition, % at 21.7 µM; hit rate 0.37% among 220,000; AID 782, 2007;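 active = inhibition above about 30%, limit read from the data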;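 note: 0% = full FRET control wells and 100% = background wells lacking eIF4GI fragment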
Target sequence (P63073 whole entry, looked up, the tested form may be a part): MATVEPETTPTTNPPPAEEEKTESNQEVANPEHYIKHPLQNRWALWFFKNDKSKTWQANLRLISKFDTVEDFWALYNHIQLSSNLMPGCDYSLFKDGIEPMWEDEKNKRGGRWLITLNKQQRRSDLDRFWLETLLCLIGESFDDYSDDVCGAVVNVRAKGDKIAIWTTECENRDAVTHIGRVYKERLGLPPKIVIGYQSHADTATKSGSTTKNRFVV
Target sequence (Q04637 whole entry, looked up, the tested form may be a part): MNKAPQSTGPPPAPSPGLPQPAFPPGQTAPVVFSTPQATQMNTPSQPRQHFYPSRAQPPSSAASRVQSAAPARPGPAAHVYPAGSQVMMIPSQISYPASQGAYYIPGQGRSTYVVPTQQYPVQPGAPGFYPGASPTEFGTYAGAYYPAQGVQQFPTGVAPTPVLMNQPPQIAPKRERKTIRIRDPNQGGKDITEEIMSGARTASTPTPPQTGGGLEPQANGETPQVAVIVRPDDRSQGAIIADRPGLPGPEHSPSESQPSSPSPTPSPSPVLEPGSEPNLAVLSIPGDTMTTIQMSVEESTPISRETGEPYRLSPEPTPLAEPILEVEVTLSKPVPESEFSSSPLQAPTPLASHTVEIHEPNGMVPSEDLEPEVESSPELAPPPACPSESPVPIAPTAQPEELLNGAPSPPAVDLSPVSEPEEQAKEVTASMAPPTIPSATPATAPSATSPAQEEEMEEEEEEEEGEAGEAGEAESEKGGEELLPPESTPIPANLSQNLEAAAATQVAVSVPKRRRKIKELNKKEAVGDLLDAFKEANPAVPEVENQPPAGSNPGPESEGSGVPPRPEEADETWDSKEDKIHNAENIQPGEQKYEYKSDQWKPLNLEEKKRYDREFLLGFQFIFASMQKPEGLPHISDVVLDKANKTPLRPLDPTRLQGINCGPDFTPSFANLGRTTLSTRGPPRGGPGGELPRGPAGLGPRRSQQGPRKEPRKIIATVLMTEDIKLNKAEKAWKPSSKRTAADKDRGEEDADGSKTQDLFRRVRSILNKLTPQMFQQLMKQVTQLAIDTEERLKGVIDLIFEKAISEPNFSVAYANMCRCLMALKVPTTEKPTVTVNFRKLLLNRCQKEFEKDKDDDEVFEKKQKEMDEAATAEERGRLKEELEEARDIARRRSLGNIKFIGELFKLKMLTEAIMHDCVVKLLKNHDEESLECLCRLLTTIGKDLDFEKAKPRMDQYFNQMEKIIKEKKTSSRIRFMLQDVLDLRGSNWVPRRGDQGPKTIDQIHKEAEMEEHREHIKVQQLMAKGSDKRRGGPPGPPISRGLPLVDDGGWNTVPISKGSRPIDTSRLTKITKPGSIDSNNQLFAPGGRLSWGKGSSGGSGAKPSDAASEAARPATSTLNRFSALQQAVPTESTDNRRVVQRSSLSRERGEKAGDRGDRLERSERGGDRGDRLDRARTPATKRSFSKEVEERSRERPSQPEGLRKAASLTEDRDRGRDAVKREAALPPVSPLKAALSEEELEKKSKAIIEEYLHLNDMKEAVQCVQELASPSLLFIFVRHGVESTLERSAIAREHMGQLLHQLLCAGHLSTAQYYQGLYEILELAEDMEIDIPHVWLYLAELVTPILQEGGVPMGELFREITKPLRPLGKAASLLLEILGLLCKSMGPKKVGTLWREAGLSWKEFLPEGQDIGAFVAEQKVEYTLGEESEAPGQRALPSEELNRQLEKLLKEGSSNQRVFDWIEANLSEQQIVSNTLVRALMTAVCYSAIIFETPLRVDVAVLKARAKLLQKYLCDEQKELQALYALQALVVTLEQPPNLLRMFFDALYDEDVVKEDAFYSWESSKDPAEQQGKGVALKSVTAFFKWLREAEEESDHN
Mcl1-Noxa inh: Mcl-1/Noxa binding inhibitors, primary screen, biochemical, TR-FRET, 1536-well | inhibition, % at 21.7 µM | TR-FRET Mcl-1/Noxa peptide binding, 2 h | Induced myeloid leukemia cell differentiation protein Mcl-1 (Homo sapiens), Q07820 | hit rate 1.5% among 220,000;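 active = compounds that cut the protein-peptide binding signal by more than 50% relative to plate controls in a single-dose test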;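 note: His-tagged Mcl-1 with rhodamine Noxa BH3 peptide and terbium anti-His antibody; 0% = Mcl-1 plus Noxa peptide wells and 100% = peptide-only wells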
Mcl-1 Bim block: inhibitors of Bim peptide binding to Mcl-1, primary screen, biochemical, bead-based flow cytometry, multiplex | Bim peptide-Mcl-1 binding | hit rate 0.1% among 190,000 | inhibition, % at 10 µM; in the data active = inhibition above about 40%;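 note: 0% = no compound tracer wells and 100% = peptide blocker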
MCL1 BIM primary: inhibitors of MCL1 binding to BIM-BH3, primary screen, biochemical, fluorescence polarization; Induced myeloid leukemia cell differentiation protein Mcl-1 (Homo sapiens), Q07820; GST-MCL1 / FITC-Bim-BH3 fluorescence polarization; inhibition, % at 10.9 µM; hit rate 0.68% among 320,000; AID 2057, 2009;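 active = inhibition above the mean inhibition of all tested compounds plus 3 SD, set per campaign, cut at about 40% in these data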;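 note: 0% = DMSO wells and 100% = unlabeled Bim-BH3 peptide control; higher means more loss of mP so more displacement of Bim peptide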
14-3-3 Bad PPI: inhibitors of 14-3-3 zeta/Bad binding, primary screen, biochemical, TR-FRET, bovine 14-3-3 zeta | 14-3-3 protein zeta/delta (Bos taurus), P63103 | TR-FRET 14-3-3zeta/Dy647-pBad peptide displacement, 1 h | inhibition, % at 21.7 µM | hit rate 0.71% among 220,000 | AID 781, 2007;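 active = inhibition above about 70%, limit read from the data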;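 note: 0% = full 14-3-3 plus peptide FRET controls and 100% = background without 14-3-3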
Mcl1 Bid PPI: Mcl-1/Bid binding inhibitors, primary screen, biochemical, TR-FRET, 1536-well; Induced myeloid leukemia cell differentiation protein Mcl-1 (Homo sapiens), Q07820; TR-FRET Mcl-1/Bid-Dy647 peptide binding; inhibition, % at 21.7 µM; hit rate 0.97% among 220,000; AID 1021, 2008;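 active = compounds that cut the binding signal by more than half at the single screening dose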;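 note: His-tagged Mcl-1 with europium anti-His antibody binding Bid BH3 peptide; 0% = Mcl-1 plus peptide wells and 100% = peptide-only wells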
BCLXL inh confirm: Bcl-xL inhibitors blocking Bim BH3 binding, confirmation, counter-screen for MCL1 inhibitor project, biochemical, fluorescence polarization; shares compounds with MCL1 BIM primary; GST-Bcl-xL / FITC-Bim BH3 peptide FP binding; inhibition, % at 10.9 µM; hit rate 54% among 1,700; AID 2166, 2009;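 active = inhibition above a cutoff equal to the mean inhibition of all tested compounds plus 3 SD, cut at about 30% in these data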;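 note: 0% = DMSO wells and 100% = unlabeled Bim BH3 control peptide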
MCL1 BIM confirm: inhibitors of MCL1 binding to BIM-BH3, confirmation, biochemical, fluorescence polarization, triplicate; shares compounds with MCL1 BIM primary; GST-MCL1 / FITC-Bim-BH3 fluorescence polarization; inhibition, % at 10.9 µM; hit rate 61% among 1,700; AID 2168, 2009;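 active = inhibition above the average of all tested compounds plus 3 SD, cut at about 40% in these data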;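 note: 0% = DMSO wells and 100% = unlabeled Bim-BH3 control peptide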
The depositor's hits bear a star; / = not tested or not shown; + = active, no number.

SMILES	eIF4E-4G inh	Mcl1-Noxa inh	Mcl-1 Bim block	MCL1 BIM primary	14-3-3 Bad PPI	Mcl1 Bid PPI	BCLXL inh confirm	MCL1 BIM confirm
CCCNC(=S)N1CCN(Cc2ccc3c(c2)OCO3)CC1	-1	35	5	2	20	-28	/	/
CC1CC(C)CN(C(=O)CSc2ncnc3sccc23)C1 (configuration not stated)	/	/	/	1	/	/	/	/
FC(F)(F)c1ccc(Oc2ccc3cc(Br)ccc3c2)nc1	2	-3	-8	-7	-9	-16	/	/
CCc1ccc(NC(=O)COn2nnc3ccc(S(=O)(=O)N(C)C)cc32)cc1	-11	12	-1	-4	4	-10	/	/
Cc1ccc(-c2cc(C(=O)O)c3cc(Br)ccc3n2)o1	7	93*	1	75*	6	18	28	44*
COc1ccc(N2CCN(C(CNC(=O)c3cccc(Cl)c3)c3cccnc3)CC2)cc1 (configuration not stated)	-1	6	0	4	6	-19	/	/
COc1ccc(N(CC(=O)Nc2c(C)n(C)n(-c3ccccc3)c2=O)S(=O)(=O)c2ccc(C)cc2)cc1OC	/	/	/	-5	/	/	/	/
COc1cccc(/C=N/n2c(N)c(S(=O)(=O)c3cccs3)c3nc4ccccc4nc32)c1OC	-13	9	-2	3	-4	12	/	/
O=C(CSc1nc2nn(-c3ccccc3)c(=O)c-2c2n1CCCCC2)c1ccc(O)c(O)c1	/	/	/	77*	/	/	33*	82*
COc1cccc(C(=O)Nc2ccc3c(c2)C(=O)c2ccccc2C3=O)c1	9	75*	5	77*	53	74*	8	34
CCOc1ccc(CNC(=O)CCCOc2cc(=O)n(C)c3ccccc23)cc1	6	-12	3	3	2	-7	/	/
CC(C)(C)NC(=O)NC(=O)CN1CCCc2ccccc21	3	-3	-4	84*	-6	-72	11	13
O=C(O)C(c1ccccc1)N1C(=O)/C(=C\c2ccc(O)c(O)c2)SC1=S (configuration not stated)	/	/	/	70*	/	/	63*	88*
CC1CCN(CCCNC(=O)c2ccc3c(Cl)c4c(nc3c2)CCCC4)CC1	-4	-1	/	9	-1	-48	/	/
CN1Cc2c(N)cccc2C(c2ccccc2)C1 (configuration not stated)	2	8	-3	92*	3	0	26	25
CCCC(=O)OCCNc1cc(SCc2ccco2)c2nonc2c1[N+](=O)[O-]	3	32	2	43*	-9	-31	7	11
COC(=O)Cc1ccc(NC(=S)N2CCN(CCO)CC2)cc1	/	/	/	-3	/	/	/	/
COC(=O)CN(c1ccccc1)S(=O)(=O)c1ccc(F)cc1	2	7	-2	+	10	-1	8	10
O=C1c2ccsc2SCCN1Cc1c(Cl)cccc1Cl	3	8	1	3	2	-1	/	/
O=[N+]([O-])c1ccc(/C=N/Nc2ccnc3cc(Cl)ccc23)o1	/	/	/	-56	/	/	/	/
CN(CC(=O)Nc1cccc(F)c1)C(=O)c1cccc(S(=O)(=O)N2CC3(C)CC2CC(C)(C)C3)c1 (configuration not stated)	/	/	/	-3	/	/	/	/
NC(=O)c1cc2c3ccccc3ccn2c1-c1ccccc1	4	3	/	59*	3	-116	23	27
O=C(CCN1CCOCC1)NC1CCCN(Cc2ccccc2F)C1 (configuration not stated)	/	/	/	9	/	/	/	/
O=C(O)Cc1ccc(N=Nc2c(O)c(C(=O)O)cc3ccccc23)cc1	5	23	/	43*	23	-2	37*	70*
Cc1ccc(C(=O)N2CCCN(c3nc4cc5c(cc4cc3C#N)OCO5)CC2)cc1	/	/	/	98*	/	/	-3	-5
SMILES	eIF4E-4G inh	Mcl1-Noxa inh	Mcl-1 Bim block	MCL1 BIM primary	14-3-3 Bad PPI	Mcl1 Bid PPI	BCLXL inh confirm	MCL1 BIM confirm
Cc1ccc(-n2[nH]c(C)c(C=Nc3ccc4[nH]c(=O)[nH]c4c3)c2=O)cc1C	-8	12	2	117*	2	-7	103*	130*
Nc1nn2c(-c3ccccc3)cc(=O)[nH]c2c1N=Nc1ccc(O)cc1	-2	37	6	64*	56	80*	38*	74*
Cn1c(=O)oc2cc(S(=O)(=O)NCc3ccc(F)cc3)ccc21	/	/	/	-32	/	/	/	/
N#C/C(=C\c1cc(O)c(O)c(O)c1)C(N)=O	5	13	/	53*	9	-44	19	4
COc1ccc(C2CC(c3ccc(OC)cc3OC(C)=O)=NN2C(=O)c2ccccc2)cc1 (configuration not stated)	/	/	/	92*	/	/	36*	49*
COCCN=c1scc(-c2cccs2)n1/N=C/c1ccc(O)c(O)c1O	6	89*	4	49*	5	-65	65*	93*
CC(C)Cc1nc(N2CCN(C(=O)C(C)C)CC2)c(C#N)c2c1CCC2	7	21	-1	-2	-12	9	/	/
O=C(Nc1cccc(S(=O)(=O)NC2=NCCC2)c1)c1cc(-c2ccco2)nc2ccccc12	48*	99*	/	94*	66	49	18	74*
CCCn1c(CN2CCN(C(=O)OCC)CC2)nc2cc(NC(=O)CC)ccc21	/	/	/	-4	/	/	/	/
Cc1c(N2C(=O)c3ccc4c5c(ccc(c35)C2=O)CC4)c(=O)n(-c2ccccc2)n1C	/	96*	0	52*	/	-26	33*	78*
Fc1ccc(-n2nnnc2-c2cnc(-c3cccs3)nc2C(F)(F)F)cc1	0	10	-3	3	15	-8	/	/
COc1cccc(CNC(=O)COC(=O)/C(C#N)=C/c2ccc(N(C)C)cc2)c1	/	/	/	136*	/	/	89*	116*
Nc1nnnn1/N=C/c1cc(Cl)cc(Cl)c1O	/	/	/	133*	/	/	134*	148*
COc1cc(-c2nnc(CSc3nnc(Nc4ccc(Oc5ccccc5)cc4)s3)o2)cc(OC)c1OC	-1	4	11	-6	-3	-10	/	/
Cc1ccc(S(=O)(=O)N(C)c2c(C)ccc(S(=O)(=O)NC(C)(C)C)c2C)cc1	0	0	0	-4	-2	-12	/	/

High-throughput results from PubChem.
